# SW480 rereplic = inducers of DNA re-replication in SW480 colon cancer cells; Potency, µM (top dose mostly 46.1 µM), without a hit: top-dose re-replication activation, hits mostly activators; SW480 DNA re-replication, Hoechst DNA content imaging, 48 h; actives 1.8% (n = 340,000); further: potency means the concentration at half of the fitted maximal effect; % of control where 0% means no effect; nearly all actives have a fitted effect of over 55% in size
#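 Image-based read-out: total Hoechst fluorescence of nuclei (405 nm excitation, 500-530 nm emission), with hits raising the fraction of high-intensity nuclei. SW480 colon cells incubated 48 hr with compounds at 37 C.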
# PINK1 expr mod = modulators of PINK1 expression. PINK1 immunofluorescence, high-content cytometry, 24 h. Potency, µM (series often up to 76.6 µM), without a hit: top-dose activation (PINK1 increase), hits mostly activators. actives 0.2% (n = 410,000); active means well fitted activation curve with a large enough effect; inconclusive means small, poorly fitted or top-dose-only effect; cell line not stated here; further: potency means the concentration at half of the fitted maximal effect; % of control where 0% means no effect; nearly all actives have a fitted effect of over 65% in size
#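 Decision-based qHTS: stable cells, 24 h exposure to five compound concentrations, CCCP as control. Fixed cells stained for PINK1 plus nuclear, mitochondrial and cell markers, cytometer read.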
# ATXN2 expr inh = reduces ATXN2 reporter expression in HEK-293 cells | HEK-293 ATXN2-luciferase reporter, luminescence, 24 h | Potency, µM (highest dose often 57 µM), without a hit: at the top dose activity change, negative = inhibition, usual class: inhibitors | actives 0.72% (n = 360,000); further: potency means the concentration at half of the fitted maximal effect; on the % scale 0 is the no-effect control and ±100 the full control effect; nearly all actives have a fitted effect of over 55% in size
#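 ATXN2-luciferase reporter cells (luciferase flanked by upstream and downstream ATXN2 gene portions) were treated 24 h at 37 °C with compounds at up to 57 uM. SteadyGlo luminescence gave expression; GF-AFC fluorescence gave viability.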
# MCF10A rereplic = inducers of DNA re-replication in MCF 10A breast cells; MCF 10A DNA re-replication, Hoechst nuclear intensity, 48 h; actives 2.9% (n = 350,000); Potency, µM (top dose mostly 46.1 µM), without a hit: at the highest dose activity, positive = re-replication, usual class: activators; further: potency means the concentration at half of the fitted maximal effect; % of control where 0% means no effect; nearly all actives have a fitted effect of over 50% in size
# IL1B secr inh = inhibitors of inflammasome signaling (IL-1 beta secretion). THP-1 LPS/ATP IL-1B secretion, AlphaLISA, 16 h; hits give low values. activity change, % at 57.5 µM. actives 4.7% (n = 360,000). AID 743279; in the data active means activity change below about -50%; inconclusive means mostly about -30% to -49%; further: on the % scale 0 is the no-effect control and ±100 the full control effect
#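 THP-1 cells pretreated 1 hr with compounds (up to 57.5 uM final), then stimulated with LPS (250 ng/mL final) plus ATP (1.25 mM final); secreted IL-1B measured by AlphaLISA after 16 hr, decreased signal indicating inhibition.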
# S2 tox = viability counter-screen for ATXN expression inhibitors; actives 0.49% (n = 400,000); Potency, µM (top dose mostly 56.7 µM), actives largely listed as cytotoxic; S2 cells (HEK-293 line with an ATXN2-luciferase reporter) viability, CellTiter-Fluor protease fluorescence, 24 h; further: potency means the concentration at half of the fitted maximal effect; nearly all actives have a fitted effect of over 40% in size
# The depositor's hits bear a star; i = inactive; ? = inconclusive; nt = not tested or not shown; ! = a repeat was not active; [ ] = remark or other dose. Shown are actives, neighbours in structure and some others; about 7.1% of the full set was active somewhere. Unless noted, the call rests on the fitted dose curve; in most records, active means well fitted curve in the direction sought with a large enough effect; inconclusive means small, poorly fitted or top-dose-only effect, or another doubt; inactive means no such curve, though single readings can be large; an effect the other way counts as inactive or inconclusive.
SMILES,SW480 rereplic,PINK1 expr mod,ATXN2 expr inh,MCF10A rereplic,IL1B secr inh,S2 tox
CCOC(=O)c1ccccc1NC(=O)COC(=O)CC(C)(C)CC1=NS(=O)(=O)c2ccccc2N1,nt,3%,?,nt,nt,i
N#CCCn1c(=O)c(-c2ccc(Cl)cc2)nc2cnc(N3CCNCC3)nc21,nt,5%,nt,nt,nt,nt
Cc1cc(C)cc(NC(=O)Cn2nnc(C(=O)NCc3ccco3)c2N)c1,13%,9%,5%,7%,-2,i
NC1=NC(c2ccc(Cl)cc2)C(C(=O)c2ccccc2)N1 (configuration not stated),?,6%,nt,5.8µM*,100,?
CCCS(=O)(=O)c1c(S(=O)(=O)CCC)c2c(C)cccn2c1C(N)=O,-3%,-2%,-3%,-2%,9,i
COc1ccc(Cn2c(=O)[nH]c3cc(C(=O)N4CCN(c5cc(Cl)ccc5C)CC4)ccc3c2=O)cc1,nt,3%,4%,nt,nt,i
O=C(/C=C/c1ccc([N+](=O)[O-])s1)N1CCCC1,12µM*,?,nt,-1%,7,?
Cc1ccc(-c2csc(NC(=O)c3ccc([N+](=O)[O-])o3)n2)cc1,6.5µM*,1%,-4%,4.1µM*,-106*,?
CCNCc1cc(Br)c(OCC(=O)Nc2ccccc2)c(OC)c1,-19%,nt,nt,1%,?,nt
COc1cccc(-c2ccnc3c(-c4ccccc4)c(C)nn23)c1,nt,1%,8%,nt,nt,?
CC(C)CCNC(=O)CSCc1cnn(-c2ccccc2)c1-n1cccc1,nt,0%,nt,nt,nt,nt
CSc1ccc(C2Nc3cccc4cccc(c34)N2)cc1,7%,1%,nt,6%,7,i
COc1cc(/C=C2/SC(=S)N(CCC(=O)Nc3ccccc3)C2=O)cc(OC)c1OC,1%,1%,-10%,21µM*,-2,i
Cc1cc(C)cc(C(=O)N2CC(=O)Nc3ccc(C)cc3C2c2ccccc2)c1 (configuration not stated),nt,9%,?,nt,nt,?
COc1cccc(OCCN2CCN(c3ncnc4c3cnn4-c3ccccc3)CC2)c1,21%,?,-5%,18µM*,-7,i
CCn1c(Cc2ccc(OC)cc2)nc2ccccc21,2%,-1%,-5%,23%,-51*,i
COc1ccc(-c2csc(NC(=O)CSCC(=O)Nc3cc(C)on3)n2)cc1,-9%,0%,28%,4%,17,?
CCOc1ccccc1NC(=O)c1ccc(NC(=O)c2ccco2)cc1,-9%,-1%,-8%,-3%,-58*,i
CS/C(=N\S(=O)(=O)c1cccs1)Nc1ccc(Br)cc1F,0%,1%,-22%,23µM*!,-1,i
CCn1c(SCC(=O)Nc2cc(C(C)(C)C)nn2-c2ccccc2)nnc1-c1cccs1,?,-1%,-16%[11.3 µM],-4%,-83*,i
O=C(N/N=C/c1cccc(Br)c1)c1ccc(Cn2cc(Br)cn2)o1,0%,6%,-10%,14%,-73*,i
Cc1ccc(C(C)C)c(OCC(=O)NCC2(N(C)C)CCCCC2)c1,nt,3%,-6%,nt,nt,i
CCOC(=O)c1nnc(-c2ccc(C)cc2)nc1Sc1ccc(Cl)cc1,-7%,15%,-9%,-2%,5,i
CCCN(CCC)C(=O)Cn1c(=O)n(-c2ccccc2)c(=O)c2c3c(sc21)CCCC3,nt,2%,6%,nt,nt,i
CCN(CC(=O)NC(C)(C)C)Cc1nc2c(Br)cc(Br)cc2c(=O)[nH]1,?,?,18µM*,?,-100*,?
SMILES,SW480 rereplic,PINK1 expr mod,ATXN2 expr inh,MCF10A rereplic,IL1B secr inh,S2 tox
C/C(=N\NC(=O)c1ccc([N+](=O)[O-])c(C)c1)c1ccccc1Cl,1%,9%,12%,-20%,-70*,i
CC(NC(=O)CSc1nc(-c2cccc(Cl)c2)nc2cc(=O)[nH]n12)c1nc2ccccc2n1C (configuration not stated),nt,0%,3%,nt,nt,i
CC(C)(C#N)NC(=O)C1CCCN1S(=O)(=O)c1ccc2ccccc2c1 (configuration not stated),23µM*,4%,-11%,?,23,i
COc1ccc(/C=C2\Sc3ccc(C(=O)N4CCCC4)cc3N(C)C2=O)cc1OC,4µM*,1%,-8%,12%,11,i
O=C(Nc1nnc(-c2ccccc2Cl)o1)c1ccco1,12µM*,-1%[38.3 µM],0%,99%,-1,i
Cc1c(Cl)cccc1-n1ncc(C(=O)N2CCC(C)CC2)c1C1CCN(C(=O)OC(C)(C)C)CC1,nt,-1%,14%,nt,nt,i
COCCN1CC(=O)N(c2cccc(C)c2C)C(c2ccc(Cl)cc2)C1=O (configuration not stated),-3%,0%,-1%,6%,8,i
CCN1CCCC1CN(Cc1cc2ccc(C)cc2[nH]c1=O)C(=S)Nc1ccc(OC)cc1OC (configuration not stated),4%,0%,12%,-4%,-52*,i
CCCn1nc(NS(=O)(=O)c2cccc3nonc23)c2cc3cc(C)ccc3nc21,-5%,-1%,6%,1%,-87*,i
O=C1C=CC(=O)C(C2=C3C(=O)N(CCc4ccccc4)CC(=O)N3CCC2)=C1,?,6%,?,7.3µM*,?,?
O=C(NCCCN1CCN(CCCNC(=O)c2ccccc2F)CC1)c1ccccc1F,7.3µM*,2%,4%,19%,-14,i
COc1cc(CN2CCCC(n3cc(C(=O)N4CCCCC4)nn3)C2)cc(OC)c1OC (configuration not stated),nt,1%,nt,nt,nt,i
COc1ccc(C(=O)/C=C/Sc2nc3ccccc3o2)cc1,?,0%,?,22%,-95*,nt
CCC(C)Sc1cccc(-c2nc3cnccn3c2NC2CCCCC2)c1 (configuration not stated),?,-2%,?,18µM*,0,nt
C/C(=N\NC(=O)C1CCCN(S(=O)(=O)c2ccccc2)C1)c1ccncc1 (configuration not stated),-1%[9.22 µM],0%,3%,-1%,-7,i
O=C(Oc1ccc(F)cc1C(=O)/C=C/c1cccs1)c1cccc([N+](=O)[O-])c1,13µM*,2%,-2%,?,?,i
COc1ccc([C@H]2CC(=O)C=C(c3c(OC)cccc3OC)C2)cc1,18µM*,1%,-17%,1.2µM*,0,i
Cn1c(-c2ccccc2)cc2ccccc21,-2%,6%,24%,-17%,2,i
O=Cc1ccc(OCCCOc2cccc3cccnc23)cc1,-7%,-1%,nt,9%,-16,i
O=c1c2ccccc2n2c(-c3ccccc3F)nnc2n1CCc1ccccc1,nt,0%,10%,nt,nt,i
O=C(Nc1cccc(C(F)(F)F)c1)c1cc(-c2ccco2)on1,-8%,16%,6%,3%,-7,i
